# Records with an inconclusive call do not appear. The source made the active and inactive calls. The call rests on the fitted dose curve; in most records, active means well fitted inhibition curve with a large enough effect; inconclusive means small, poorly fitted or top-dose-only effect; inactive means no such curve, though single readings can be large or run the other way.
# Assay: qHTS assay to identify inhibitors of the type 1 interferon - major histocompatibility complex class I in skeletal muscle: Counter screen cell viability and HiBit confirmation (AID 1347412); further: nearly all actives have a fitted effect of over 60% in size
# Conditions: iHSKM muscle cells + IFN-b, HiBiT or CellTiter-Glo, 24 h; HiBiT
# Source text: Assay Submitter (PI): Travis B. Kinder Ph.D. & James Inglese Ph.D. Assay Development and Screening Technology Laboratory (ADST) National Center for Advancing Translational Sciences (NCATS), Rockville, MD National Institute of Health (NIH), Bethesda, Maryland Idiopathic inflammatory myopathies, collectively referred to as myositis, are a group of rare autoimmune diseases characterized by skeletal muscle inflammation, weakness, and usually accompanied by systemic pathologies of the skin, lungs, or vasculature. Current immunosuppressive therapies and glucocorticoids are often not curative and are accompanied by harsh side effects, especially in children with juvenile myositis. We initiated a drug repurposing and development program to identify more targeted, less toxic therapeutics to treat myositis. Although its cause is not known, muscle from a subset of patients have an abundance of the inflammatory type 1 interferon (IFN) and a down-stream product major histocompatibility complex class I (MHC class I), which are both thought to contribute to damage and weakness. We conducted quantitative high throughput screening on 6,576 compounds (4,679 unique) through a series of cell-based assays to identify those that inhibit the IFN-stimulated expression of MHC class I in muscle precursor cells (myoblasts). The compound identification and evaluation strategy utilized a primary screen with reporter-tagged MHC class I in genome-engineered myoblasts, ATP content counter screen for viability, HLA-ABC immunofluorescence secondary screen, and HLA-B RT-qPCR tertiary screen. The primary screen utilized CRISPR/Cas9 genome-engineering of immortalized human myoblasts, C25cl48, where a pro-luminescent reporter HiBit was fused to the C-terminus of endogenous MHC class I allele HLA-B*08:01 (HLA-B HiBit myoblasts). HiBit is an 11 amino acid fragment of NanoLuc luminescent reporter (Promega Corporation), and when complexed to the larger LgBit fragment, the reconstituted enzyme produces light in the presence of furimazine substrate (Schwinn et al., 2018). Briefly, HLA-B HiBit myoblasts were plated into 1536-well plates, treated with 4.0 ng/ml human IFN-beta and 650 inhibitory compounds identified from primary screening in a 12-point, 1:3 titration with a high final concentration of 46 uM. Compounds were pinned into duplicate plates, with one for HiBit confirmation and one for ATP content viability assay. After 24 hrs of treatment, cells were assayed by either Nano-Glo HiBiT Lytic Detection System (Promega) or CellTiter Glo (Promega), and luminescence measured by a ViewLux 1430 Ultra HTS (Perkin Elmer). References: Schwinn MK, Machleidt T, Zimmerman K, Eggers CT, Dixon AS, Hurst R, Hall MP, Encell LP, Binkowski BF, Wood K V. 2018. CRISPR-Mediated Tagging of Endogenous Proteins with a Luminescent Peptide. ACS Chem Biol 13:467-474. doi:10.1021/acschembio.7b00549
# PROTOCOL TABLE (as described by Inglese et al., 2007) SEQUENCE No. (e.g., 1, 2, 3, etc.); […] (e.g., Cells, Incubation, Reagent, etc.); VALUE; DESCRIPTION 1a; Cells; 5 uL; Use a Multidrop Combi (Thermo Scientific) to seed 300 cells/well into 16 Greiner 1536 well white/solid bottom, high base, TC plates in 5 ul/well of iHSKM growth medium (GM) without dexamethasone into columns 1+2. Add metal lids with gas-exchange holes 1b; Cells; 5 uL; Use a Multidrop Combi (Thermo Scientific) to seed 300 cells/well into 16 Greiner 1536 well white/solid bottom, high base, TC plates in 5 ul/well of iHSKM GM without dexamethasone + 4 ng/ml IFN-b into columns 3 - 48. Add metal lids with gas-exchange holes 2; Incubate; 1 hr; Incubate at 37 C, 5% CO2, 95% RH 3; Compounds; 23 nl; Use Pin Tool (Wako) to transfer DMSO control, 92 uM final digitonin cytotoxic control, ruxolitinib IFN-b inhibitor control [High Concentration = 80 uM final, 16-pt, 1:2 in duplicate], and library compounds in DMSO. […]
# On the % scale 0 is the no-effect control and ±100 the full control effect; potency means the concentration at half of the fitted maximal effect.
row,Structure (SMILES),Potency
1,CC[n+]1c(/C=C/C=C2/N(C)c3ccccc3C2(C)C)sc2ccccc21,7.01 µM (active)
2,O=C1Cc2c([nH]c3ccc(Br)cc23)-c2ccccc2N1,15.7 µM (active)
3,O=c1[nH]c2cc(Cl)ccc2c(O)c1-c1ccc(Oc2ccccc2)cc1,5.57 µM (active)
4,C=C1C(=O)O[C@@H]2[C@H]3O[C@]3(C)CCC=C(C)CC[C@@H]12,8.83 µM (active)
5,Brc1c(Br)c(Br)c2[nH]cnc2c1Br,14 µM (active)

# Same assay, conditions: iHSKM muscle cells + IFN-b, HiBiT or CellTiter-Glo, 24 h; Viability
row,Structure (SMILES),Potency
1,CC[n+]1c(/C=C/C=C2/N(C)c3ccccc3C2(C)C)sc2ccccc21,9.91 µM (active)

# Same assay, conditions: iHSKM muscle cells + IFN-b, HiBiT or CellTiter-Glo, 24 h; Viability; at 45.9 µM (top of the series)
row,Structure (SMILES),"activity change, negative = inhibition"
1,O=C1Cc2c([nH]c3ccc(Br)cc23)-c2ccccc2N1,-21.6% (inactive)
2,O=c1[nH]c2cc(Cl)ccc2c(O)c1-c1ccc(Oc2ccccc2)cc1,-0.671% (inactive)
3,C=C1C(=O)O[C@@H]2[C@H]3O[C@]3(C)CCC=C(C)CC[C@@H]12,52.5% (inactive)
4,Brc1c(Br)c(Br)c2[nH]cnc2c1Br,3.14% (inactive)
